Results: the supplement of paper PMC12494721
Where a name gives a salt, the structure may show the parent alone.

What was measured:
Conditions in all cases: incubation time: 27 h, anaerobic, 37 °C;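 for the amine columns active = adjusted P below 0.05 in both replicates with a change the same way and a mean fold change under 0.8 or over 1.25; inactive = the rest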
[1] = test system: Clostridium sporogenes DSM 1664; assay: growth (OD595) fold change vs plate DMSO controls (fold change (ratio)); higher = more growth
Outline: (§1)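 The 96-well mGAM cultures had been kept anaerobic for 27 h at 37 °C before being shaken and read at 595 nm. Blank subtraction, compound background correction with 20 µM compound solutions in water, and a calibration factor of 5 turned the readings into OD. Growth is given as the fold change versus the median of plate DMSO controls. Fold changes above 1.5 were set to NA, and the values are means of 2 biological replicates.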

[2] = test system: Escherichia coli IAI1; assay: as above
Outline: as §1

[3] = test system: Klebsiella aerogenes DSM 30053; assay: as above
Outline: as §1

[4] = test system: Ruminococcus gnavus DSM 108212; assay: as above
Outline: as §1

[5] = test system: Klebsiella aerogenes DSM 30053; assay: fold change of Histamine concentration vs plate DMSO controls (fold change (ratio)); higher = more amine produced, active = hit call of the paper (significant change in both replicates, either direction)
Outline: (§2)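 In 80 µL wells, cultures of four gut bacterial strains in mGAM started at OD 0.1 before a 1:1 dilution and grew anaerobically at 37 °C for 27 h. Compounds were added to 20 µM final, except sweeteners at 50 µM final. After extraction of whole cultures with cold acetonitrile/methanol plus 0.1% formic acid and centrifugation, amines were measured by LC–triple-quadrupole MS in dynamic MRM mode against external calibration curves, with within-batch drift correction. Values give fold change over DMSO controls on the same plate, averaged across 2 biological replicates.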

[6] = test system: Clostridium sporogenes DSM 1664; assay: fold change of Tryptamine concentration vs plate DMSO controls (fold change (ratio)); higher = more amine produced, active = hit call of the paper (significant change in both replicates, either direction)
Outline: as §2

[7] = test system: Ruminococcus gnavus DSM 108212; assay: as above
Outline: as §2

[8] = test system: Escherichia coli IAI1; assay: fold change of Putrescine concentration vs plate DMSO controls (fold change (ratio)); higher = more amine produced, active = hit call of the paper (significant change in both replicates, either direction)
Outline: as §2

[9] = test system: Klebsiella aerogenes DSM 30053; assay: as above
Outline: as §2

[10] = test system: Escherichia coli IAI1; assay: fold change of Cadaverine concentration vs plate DMSO controls (fold change (ratio)); higher = more amine produced, active = hit call of the paper (significant change in both replicates, either direction)
Outline: as §2

[11] = test system: Klebsiella aerogenes DSM 30053; assay: as above
Outline: as §2

[12] = test system: Ruminococcus gnavus DSM 108212; assay: fold change of 2-Phenylethylamine concentration vs plate DMSO controls (fold change (ratio)); higher = more amine produced, active = hit call of the paper (significant change in both replicates, either direction)
Outline: as §2

| Structure (SMILES) | growth [1] | growth [2] | growth [3] | growth [4] | fold change of Histamine concentration [5] | fold change of Tryptamine concentration [6] | fold change of Tryptamine concentration [7] | fold change of Putrescine concentration [8] | fold change of Putrescine concentration [9] | fold change of Cadaverine concentration [10] | fold change of Cadaverine concentration [11] | fold change of 2-Phenylethylamine concentration [12] |
| --- | --- | --- | --- | --- | --- | --- | --- | --- | --- | --- | --- | --- |
| CCOc1nc2cccc(C(=O)OCc3oc(=O)oc3C)c2n1Cc1ccc(-c2ccccc2-c2noc(=O)[nH]2)cc1 [Azilsartan medoxomil] (20 µM) | 1.04 | 1 | 0.984 | 1.1 | 1.04 (inactive) | 1.01 (inactive) | 1.07 (inactive) | 1.02 (inactive) | 1.01 (inactive) | 0.997 (inactive) | 0.999 (inactive) | 1.03 (inactive) |
| Cc1cc(C(=O)NNCc2ccccc2)no1 [Isocarboxazid] (20 µM) | 1.17 | 1.04 | 1.18 | 0.995 | 0.915 (inactive) | 1.09 (inactive) | 1.07 (inactive) | 1.05 (inactive) | 0.987 (inactive) | 0.983 (inactive) | 1.02 (inactive) | 1.09 (inactive) |
| COc1cc(NS(=O)(=O)c2ccc(N)cc2)nc(OC)n1 [Sulfadimethoxine] (20 µM) | 0.79 | 0.992 | 1.1 | 1.01 | 0.891 (inactive) | 1.05 (inactive) | 1.29 (active) | 0.887 (inactive) | 0.946 (inactive) | 0.888 (inactive) | 1.03 (inactive) | 1.53 (active) |
| OC(CCCN1CCCCC1)(c1ccccc1)c1ccccc1 [Diphenidol hydrochloride] (20 µM) | 1.03 | 1.08 | 1.01 | 1.26 | 1.06 (inactive) | 1.03 (inactive) | 0.963 (inactive) | 1.05 (inactive) | 1.02 (inactive) | 0.932 (inactive) | 0.981 (inactive) | 0.92 (inactive) |
| OC(CCN1CCCCC1)(c1ccccc1)C1CCCCC1 (stereo not drawn) [Trihexyphenidyl-D,L hydrochloride] (20 µM) | 1.05 | 1.11 | 1.02 | 0.865 | 0.954 (inactive) | 1.01 (inactive) | 0.874 (inactive) | 1.17 (inactive) | 0.97 (inactive) | 0.697 (inactive) | 0.984 (inactive) | 0.92 (inactive) |
| CCCc1c2oc(C(=O)O)cc(=O)c2cc2c(=O)cc(C(=O)O)n(CC)c12 [Nedocromil sodium] (20 µM) | 0.949 | 0.993 | 1 | 0.981 | 1.06 (inactive) | 0.924 (inactive) | 0.987 (inactive) | 0.999 (inactive) | 1.01 (inactive) | 1.04 (inactive) | 0.984 (inactive) | 1 (inactive) |
| C[C@H](CC[C@@H](O[C@@H]1O[C@H](CO[C@@H]2O[C@H](CO)[C@@H](O)[C@H](O)[C@H]2O)[C@@H](O)[C@H](O)[C@H]1O[C@@H]1O[C@H](CO)[C@@H](O)[C@H](O)[C@H]1O)C(C)(C)O)[C@H]1CC[C@@]2(C)[C@@H]3CC=C4[C@@H](CC[C@H](O[C@@H]5O[C@H](CO[C@@H]6O[C@H](CO)[C@@H](O)[C@H](O)[C@H]6O)[C@@H](O)[C@H](O)[C@H]5O)C4(C)C)[C@]3(C)[C@H](O)C[C@]12C [Mogroside V] (50 µM) | 0.958 | 0.906 | 1 | 1.22 | 1.03 (inactive) | 1.12 (inactive) | 0.979 (inactive) | 0.939 (inactive) | 1 (inactive) | 1.11 (inactive) | 1.02 (inactive) | 0.964 (inactive) |
| CC(C)[C@H](N)C(=O)OCC(CO)OCn1cnc2c(=O)nc(N)[nH]c21 (stereo partly drawn) [Valganciclovir hydrochloride] (20 µM) | 1.1 | 0.991 | 1.03 | 0.987 | 0.998 (inactive) | 0.983 (inactive) | 0.964 (inactive) | 1.01 (inactive) | 1.01 (inactive) | 1.01 (inactive) | 1.01 (inactive) | 0.926 (inactive) |
| Cc1ccc(Nc2c(F)cccc2Cl)c(CC(=O)O)c1 [Lumiracoxib] (20 µM) | 0.867 | 0.984 | 1.1 | 1.08 | 0.88 (inactive) | 0.956 (inactive) | 0.971 (inactive) | 1.02 (inactive) | 1.02 (inactive) | 1.02 (inactive) | 1.03 (inactive) | 0.994 (inactive) |
| CC(=O)N(CC(O)CN(C(C)=O)c1c(I)c(C(=O)NCC(O)CO)c(I)c(C(=O)NCC(O)CO)c1I)c1c(I)c(C(=O)NCC(O)CO)c(I)c(C(=O)NCC(O)CO)c1I (stereo not drawn) [Iodixanol] (20 µM) | 0.85 | 0.989 | 1.03 | 1.01 | 0.962 (inactive) | 1.02 (inactive) | 0.886 (inactive) | 1.04 (inactive) | 1 (inactive) | 0.988 (inactive) | 0.991 (inactive) | 0.815 (inactive) |
| CC(C)(C(=O)c1cccnc1)c1cccnc1 [Metyrapone] (20 µM) | 1.01 | 1.01 | 1.01 | 1 | 1.03 (inactive) | 1 (inactive) | 1 (inactive) | 0.985 (inactive) | 1.02 (inactive) | 1.01 (inactive) | 1 (inactive) | 1.01 (inactive) |
| CCc1oc2ccccc2c1C(=O)c1ccc(O)cc1 [Benzarone] (20 µM) | 1 | 1.1 | 1.09 | 1.11 | 0.967 (inactive) | 0.933 (inactive) | 0.934 (inactive) | 1.06 (inactive) | 1 (inactive) | 1.01 (inactive) | 1.02 (inactive) | 0.956 (inactive) |
| CCC(C)n1ncn(-c2ccc(N3CCN(c4ccc(OCC5COC(Cn6cncn6)(c6ccc(Cl)cc6Cl)O5)cc4)CC3)cc2)c1=O (stereo not drawn) [Itraconazole] (20 µM) | 1.03 | 0.985 | 1.03 | 0.531 | 1.13 (inactive) | 1.02 (inactive) | 1.05 (inactive) | 1.01 (inactive) | 1.03 (inactive) | 1 (inactive) | 0.995 (inactive) | 0.997 (inactive) |
| CCCCC1C(=O)N(c2ccccc2)N(c2ccc(O)cc2)C1=O (stereo not drawn) [Oxyphenbutazone] (20 µM) | 1.01 | 1 | 1.2 | 1.09 | 0.888 (inactive) | 1.3 (inactive) | 1.14 (inactive) | 1.21 (inactive) | 0.877 (inactive) | 0.973 (inactive) | 1.14 (inactive) | 1.23 (inactive) |
| CC(=O)O[C@]1(C(C)=O)CC[C@H]2[C@@H]3C=C(Cl)C4=CC(=O)CC[C@]4(C)[C@H]3CC[C@@]21C [Chlormadinone acetate] (20 µM) | 1.01 | 1 | 0.994 | 0.974 | 1.04 (inactive) | 0.965 (inactive) | 0.931 (inactive) | 1.04 (inactive) | 1.02 (inactive) | 1.02 (inactive) | 0.995 (inactive) | 0.895 (inactive) |
| COc1cc(NC(C)CCCN)c2ncccc2c1 (stereo not drawn) [Primaquine diphosphate] (20 µM) | 1.08 | 1.02 | 1.07 | 0.905 | 0.851 (inactive) | 1.03 (inactive) | 1.07 (inactive) | 1.03 (inactive) | 0.943 (inactive) | 1 (inactive) | 1.02 (inactive) | 1.09 (inactive) |
| c1ccc2c(c1)ccc1ccccc12 [Phenanthrene] (20 µM) | 0.976 | 0.992 | 0.975 | 0.96 | 1 (inactive) | 1.02 (inactive) | 1.07 (inactive) | 0.992 (inactive) | 0.817 (inactive) | 0.904 (inactive) | 1.12 (inactive) | 1.09 (inactive) |
| CCC1=C(C)CN(C(=O)NCCc2ccc(S(=O)(=O)NC(=O)N[C@H]3CC[C@H](C)CC3)cc2)C1=O [Glimepiride] (20 µM) | 1.02 | 1.03 | 1.02 | 0.969 | 0.985 (inactive) | 0.934 (inactive) | 0.995 (inactive) | 0.976 (inactive) | 0.997 (inactive) | 1.04 (inactive) | 0.993 (inactive) | 1.02 (inactive) |
| O=C(NC1CCN(CCCCC2(C(=O)NCC(F)(F)F)c3ccccc3-c3ccccc32)CC1)c1ccccc1-c1ccc(C(F)(F)F)cc1 [Lomitapide] (20 µM) | 1.1 | 1 | 1.06 | 1.07 | 0.938 (inactive) | 1.01 (inactive) | 0.709 (active) | 1.02 (inactive) | 1.01 (inactive) | 1.04 (inactive) | 1.01 (inactive) | 0.847 (inactive) |
| CCN1CCC[C@H]1CNC(=O)c1c(OC)ccc(Br)c1OC [Remoxipride hydrochloride] (20 µM) | 1.09 | 1.03 | 0.988 | 1.01 | 1.04 (inactive) | 0.946 (inactive) | 0.945 (inactive) | 0.998 (inactive) | 1.02 (inactive) | 1.03 (inactive) | 0.989 (inactive) | 0.92 (inactive) |
| C#C[C@]1(O)CC[C@H]2[C@@H]3[C@H](C)CC4=C(CCC(=O)C4)[C@H]3CC[C@@]21C [Tibolone] (20 µM) | 1.01 | 0.989 | 1.04 | 0.931 | 1.03 (inactive) | 1.05 (inactive) | 1.04 (inactive) | 1.03 (inactive) | 1.02 (inactive) | 0.994 (inactive) | 1.01 (inactive) | 1.02 (inactive) |
| CCCCC(=O)O[C@H]1CC[C@H]2[C@@H]3CCc4cc(O)ccc4[C@H]3CC[C@]12C [Estradiol Valerate] (20 µM) | 0.581 | 0.995 | 0.996 | 1.05 | 0.898 (inactive) | 0.24 (active) | 1 (inactive) | 0.88 (inactive) | 0.925 (inactive) | 0.926 (inactive) | 1.05 (inactive) | 0.953 (inactive) |
| CCCCC(CC)CNC(=N)NC(=N)NCCCCCCNC(=N)NC(=N)NCC(CC)CCCC (stereo not drawn) [Alexidine dihydrochloride] (20 µM) | 0.294 | 0.938 | 0.967 | 0.624 | 1.11 (inactive) | 0.172 (active) | 0.0418 (active) | 1.08 (inactive) | 1.02 (inactive) | 1.12 (inactive) | 0.999 (inactive) | 0.0355 (active) |
| CCCSc1nc(N[C@@H]2C[C@H]2c2ccc(F)c(F)c2)c2nnn([C@@H]3C[C@H](OCCO)[C@@H](O)[C@H]3O)c2n1 [Ticagrelor] (20 µM) | 1.15 | 0.999 | 1.02 | 1.03 | 0.977 (inactive) | 0.88 (inactive) | 0.748 (active) | 1.04 (inactive) | 1.04 (inactive) | 1.07 (inactive) | 1.01 (inactive) | 0.802 (inactive) |
